The full data set covers some 7,900 targets. This sample favours those with a hit. About 0.6% of all pairs of compound and target were hits.
Legend:
Assay in all cases: log2 fold change, soluble protein after heating vs DMSO (PISA); higher = thermal stabilisation; K562 cells, 10 uM, 30 min; active = over 0.2 and 3.5 SD of the protein, either way, in both replicates (recomputed)
[1] = compound: C1=CC=C(C=C1)[C@H](COC2=CC3=C(C=C2)NC(=O)N3)NC(=O)C4=CC=CN(C4=O)CC5=CC(=C(C=C5)F)F
In short: (§1)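 Quantification of soluble protein used TMTpro 16plex LC-MS/MS, with channel sums equalised. Samples were the supernatant after 21,000xg for 90 min of pooled aliquots from K562 cells (2×10^6 cells/mL) treated with 10 μM compound for 30 min, heated for 3 min over 48°C-58°C, and extracted in PBS with 0.5% NP-40 at 4°C. Values, from duplicates, describe thermal stability against control samples on a log2 fold-change scale.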

[2] = compound: CC1=C(SC2=C1C(=N[C@H](C3=NN=C(N32)C)CC(=O)N)C4=CC=C(C=C4)Cl)C
In short: as §1

[3] = compound: CC1=C2C(=CC=C1)N=C(N(C2=O)C3=CC=CC=C3C)CN4C=NC5=C(N=CN=C54)N
In short: as §1

[4] = compound: Cc1sc2c(c1C)C(c1ccc(Cl)cc1)=N[C@@H](CC(=O)OC(C)(C)C)c1nnc(C)n1-2
In short: as §1

[5] = compound: c1ccc([C@@H]2C[C@H]2NC2CCNCC2)cc1
In short: as §1

Measured: log2 fold change

CNOT2 (UniProt Q9NZN8)
inactive: [1] 0.024 | [2] -0.014 | [3] 0.056 | [4] 0.031 | [5] -0.002

CPSF7 isoform 3 (UniProt Q8N684)
inactive: [1] 0.007 | [2] 0.013 | [3] -0.012 | [4] 0.017 | [5] -0.013

C9orf64 (UniProt Q5T6V5)
inactive: [1] -0.15 | [2] 0.054 | [3] 0.097 | [4] 0.052 | [5] -0.066

CTBS (UniProt Q01459)
Chain of UniProt Q01459 (Q01459 whole entry, looked up): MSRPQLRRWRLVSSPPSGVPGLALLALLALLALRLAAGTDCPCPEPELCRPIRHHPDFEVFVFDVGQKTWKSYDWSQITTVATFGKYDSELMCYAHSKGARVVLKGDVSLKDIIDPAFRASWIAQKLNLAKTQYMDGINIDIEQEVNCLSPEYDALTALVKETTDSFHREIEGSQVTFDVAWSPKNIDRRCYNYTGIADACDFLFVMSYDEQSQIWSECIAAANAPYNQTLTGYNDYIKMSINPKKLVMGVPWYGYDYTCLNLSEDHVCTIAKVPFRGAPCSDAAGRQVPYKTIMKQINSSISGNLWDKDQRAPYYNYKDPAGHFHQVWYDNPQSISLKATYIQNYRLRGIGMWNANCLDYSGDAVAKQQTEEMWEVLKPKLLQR
inactive: [1] 0.082 | [2] -0.002 | [3] 0.014 | [4] -0.019 | [5] -0.006

CDK5RAP1 (UniProt Q96SZ6)
Chain of UniProt Q96SZ6 (Q96SZ6 whole entry, looked up): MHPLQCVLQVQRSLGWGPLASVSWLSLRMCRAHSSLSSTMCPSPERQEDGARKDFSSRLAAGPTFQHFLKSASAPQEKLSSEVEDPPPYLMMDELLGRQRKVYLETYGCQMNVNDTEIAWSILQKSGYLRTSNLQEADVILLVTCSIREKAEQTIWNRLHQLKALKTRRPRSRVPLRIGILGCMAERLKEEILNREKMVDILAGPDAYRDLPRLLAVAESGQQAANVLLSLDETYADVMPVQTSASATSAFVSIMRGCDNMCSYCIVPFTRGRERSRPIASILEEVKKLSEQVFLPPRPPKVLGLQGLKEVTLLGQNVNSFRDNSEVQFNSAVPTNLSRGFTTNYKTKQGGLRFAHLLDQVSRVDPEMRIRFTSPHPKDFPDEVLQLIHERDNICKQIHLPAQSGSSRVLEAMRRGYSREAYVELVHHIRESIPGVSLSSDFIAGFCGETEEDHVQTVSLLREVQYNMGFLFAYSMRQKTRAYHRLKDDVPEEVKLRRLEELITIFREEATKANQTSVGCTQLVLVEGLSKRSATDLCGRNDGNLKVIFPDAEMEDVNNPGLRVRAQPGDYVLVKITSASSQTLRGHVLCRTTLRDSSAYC
inactive: [1] 0.056 | [2] 0.029 | [3] 0.149 | [4] 0.028 | [5] -0.023

CCAR1 (UniProt Q8IX12)
Chain of UniProt Q8IX12 (Q8IX12 whole entry, looked up): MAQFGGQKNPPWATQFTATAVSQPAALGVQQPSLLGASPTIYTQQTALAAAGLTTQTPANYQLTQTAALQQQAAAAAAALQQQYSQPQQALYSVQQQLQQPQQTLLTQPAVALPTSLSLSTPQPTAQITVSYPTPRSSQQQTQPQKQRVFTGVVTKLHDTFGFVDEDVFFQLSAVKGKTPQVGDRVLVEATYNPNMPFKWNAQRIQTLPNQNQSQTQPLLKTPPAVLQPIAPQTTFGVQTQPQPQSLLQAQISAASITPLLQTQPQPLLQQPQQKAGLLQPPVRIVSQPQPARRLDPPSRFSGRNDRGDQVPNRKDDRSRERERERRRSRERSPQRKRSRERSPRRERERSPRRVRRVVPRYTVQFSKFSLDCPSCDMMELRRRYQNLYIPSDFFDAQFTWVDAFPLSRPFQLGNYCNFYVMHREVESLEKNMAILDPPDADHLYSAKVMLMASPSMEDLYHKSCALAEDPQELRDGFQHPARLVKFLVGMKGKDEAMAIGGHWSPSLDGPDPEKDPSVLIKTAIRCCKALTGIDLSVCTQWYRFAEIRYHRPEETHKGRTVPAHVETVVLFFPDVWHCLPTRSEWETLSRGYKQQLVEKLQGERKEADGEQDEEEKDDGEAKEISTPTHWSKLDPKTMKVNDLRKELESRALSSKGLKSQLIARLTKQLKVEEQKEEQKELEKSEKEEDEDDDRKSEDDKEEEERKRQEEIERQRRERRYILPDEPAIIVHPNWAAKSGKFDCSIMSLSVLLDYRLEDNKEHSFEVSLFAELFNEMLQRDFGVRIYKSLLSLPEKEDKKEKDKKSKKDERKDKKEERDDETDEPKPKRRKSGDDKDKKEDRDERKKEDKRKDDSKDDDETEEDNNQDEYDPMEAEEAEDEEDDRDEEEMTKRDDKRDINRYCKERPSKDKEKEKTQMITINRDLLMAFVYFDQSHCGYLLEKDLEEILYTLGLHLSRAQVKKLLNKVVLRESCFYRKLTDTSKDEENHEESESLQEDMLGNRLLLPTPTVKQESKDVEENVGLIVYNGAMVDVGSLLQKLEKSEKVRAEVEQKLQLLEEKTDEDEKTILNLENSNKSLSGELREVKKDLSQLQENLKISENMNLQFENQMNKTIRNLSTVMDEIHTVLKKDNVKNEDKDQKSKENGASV
inactive: [1] -0.129 | [2] 0.061 | [3] 0.043 | [4] 0.044 | [5] -0.043

C9orf72 (UniProt Q96LT7)
Chain of UniProt Q96LT7 (Q96LT7 whole entry, looked up): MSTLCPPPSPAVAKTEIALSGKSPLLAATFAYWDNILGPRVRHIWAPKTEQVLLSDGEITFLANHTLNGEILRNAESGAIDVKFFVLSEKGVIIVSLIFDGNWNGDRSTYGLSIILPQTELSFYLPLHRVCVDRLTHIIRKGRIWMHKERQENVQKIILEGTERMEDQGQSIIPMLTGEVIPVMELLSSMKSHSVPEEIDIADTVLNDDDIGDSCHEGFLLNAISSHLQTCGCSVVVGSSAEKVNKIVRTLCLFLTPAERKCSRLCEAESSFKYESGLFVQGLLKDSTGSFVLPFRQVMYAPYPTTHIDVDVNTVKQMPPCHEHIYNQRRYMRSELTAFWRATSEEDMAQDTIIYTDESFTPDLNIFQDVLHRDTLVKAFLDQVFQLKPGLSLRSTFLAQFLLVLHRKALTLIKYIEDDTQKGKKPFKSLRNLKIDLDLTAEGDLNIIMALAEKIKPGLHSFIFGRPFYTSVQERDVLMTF
inactive: [1] 0.02 | [2] 0.009 | [3] 0.085 | [4] -0.115 | [5] 0.002

CDK5RAP3 isoform 4 (UniProt Q96JB5)
inactive: [1] -0.042 | [2] 0.054 | [3] 0.099 | [4] 0 | [5] -0.05

CLTB (UniProt P09497)
Chain of UniProt P09497 (P09497 whole entry, looked up): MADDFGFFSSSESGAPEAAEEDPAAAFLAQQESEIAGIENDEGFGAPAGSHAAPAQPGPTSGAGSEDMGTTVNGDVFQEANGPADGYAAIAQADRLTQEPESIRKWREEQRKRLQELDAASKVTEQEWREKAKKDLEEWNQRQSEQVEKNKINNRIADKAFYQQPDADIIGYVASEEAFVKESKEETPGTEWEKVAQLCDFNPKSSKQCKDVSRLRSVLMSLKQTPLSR
inactive: [1] 0.021 | [2] -0.01 | [3] -0.016 | [4] -0.01 | [5] -0.02

CDK5 (UniProt Q00535)
Chain of UniProt Q00535 (Q00535 whole entry, looked up): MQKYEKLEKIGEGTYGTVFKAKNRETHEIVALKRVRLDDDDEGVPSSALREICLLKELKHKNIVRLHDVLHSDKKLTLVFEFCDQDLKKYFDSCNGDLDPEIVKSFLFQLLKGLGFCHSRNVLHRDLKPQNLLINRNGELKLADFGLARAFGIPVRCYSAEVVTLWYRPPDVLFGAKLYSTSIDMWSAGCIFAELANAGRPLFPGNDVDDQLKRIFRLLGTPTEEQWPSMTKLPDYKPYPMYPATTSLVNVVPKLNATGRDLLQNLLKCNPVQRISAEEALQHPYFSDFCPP
inactive: [1] -0.015 | [2] 0.087 | [3] -0.003 | [4] -0.023 | [5] -0.005

C19orf53 (UniProt Q9UNZ5)
inactive: [1] 0.105 | [2] -0.258 | [3] -0.266 | [4] 0.203 | [5] -0.01

CD55 isoform 7 (UniProt P08174)
inactive: [1] 0.026 | [2] -0.058 | [3] -0.009 | [4] -0.066 | [5] -0.049

CCAR2 isoform 2 (UniProt Q8N163)
inactive: [1] -0.057 | [2] -0.014 | [3] 0.079 | [4] -0.089 | [5] 0.011

C4orf33 (UniProt Q8N1A6)
Chain of UniProt Q8N1A6 (Q8N1A6 whole entry, looked up): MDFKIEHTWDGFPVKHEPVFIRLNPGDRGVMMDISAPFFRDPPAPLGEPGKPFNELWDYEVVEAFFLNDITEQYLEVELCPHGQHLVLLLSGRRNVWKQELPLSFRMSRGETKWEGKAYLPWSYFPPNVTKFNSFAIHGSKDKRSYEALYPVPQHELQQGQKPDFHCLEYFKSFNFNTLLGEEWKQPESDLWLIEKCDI
inactive: [1] -0.041 | [2] 0.176 | [3] 0.066 | [4] 0.024 | [5] -0.003

CKS1B (UniProt P61024)
Chain of UniProt P61024 (P61024 whole entry, looked up): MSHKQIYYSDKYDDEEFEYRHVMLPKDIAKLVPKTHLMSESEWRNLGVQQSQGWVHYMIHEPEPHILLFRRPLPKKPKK
inactive: [1] -0.004 | [2] 0.056 | [3] 0.024 | [4] -0.067 | [5] -0.02

CDC42SE1 (UniProt Q9NRR8)
inactive: [1] -0.151 | [2] 0.016 | [3] 0.088 | [4] -0.076 | [5] -0.007

CRK (UniProt P46108)
inactive: [1] 0 | [2] 0.013 | [3] 0.005 | [4] 0.028 | [5] -0.01

COX6B1 (UniProt P14854)
inactive: [1] 0.007 | [2] 0.141 | [3] 0.003 | [4] -0.153 | [5] -0.054

CRYM-AS1 (UniProt A6NIL9)
inactive: [1] -0.295 | [2] 0.037 | [3] 0.297 | [4] -0.201 | [5] -0.002

CD81 (UniProt P60033)
inactive: [1] -0.083 | [2] -0.013 | [3] -0.035 | [4] 0.03 | [5] 0.109

CLN8 (UniProt Q9UBY8)
Chain of UniProt Q9UBY8 (Q9UBY8 whole entry, looked up): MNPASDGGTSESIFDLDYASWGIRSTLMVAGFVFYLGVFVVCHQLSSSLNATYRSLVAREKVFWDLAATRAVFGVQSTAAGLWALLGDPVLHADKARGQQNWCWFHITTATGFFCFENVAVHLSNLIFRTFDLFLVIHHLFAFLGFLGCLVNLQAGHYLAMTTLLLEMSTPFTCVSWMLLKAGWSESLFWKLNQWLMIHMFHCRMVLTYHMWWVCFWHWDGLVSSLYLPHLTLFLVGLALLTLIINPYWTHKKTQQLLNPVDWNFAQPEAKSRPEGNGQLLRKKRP
inactive: [1] 0.121 | [2] 0.042 | [3] -0.067 | [4] 0.043 | [5] -0.057

CSNK1A1 (UniProt P48729)
inactive: [1] 0.048 | [2] 0 | [3] 0.008 | [4] 0.046 | [5] 0.02

CERT isoform 3 (UniProt Q9Y5P4)
Chain of UniProt Q9Y5P4 (Q9Y5P4 whole entry, looked up): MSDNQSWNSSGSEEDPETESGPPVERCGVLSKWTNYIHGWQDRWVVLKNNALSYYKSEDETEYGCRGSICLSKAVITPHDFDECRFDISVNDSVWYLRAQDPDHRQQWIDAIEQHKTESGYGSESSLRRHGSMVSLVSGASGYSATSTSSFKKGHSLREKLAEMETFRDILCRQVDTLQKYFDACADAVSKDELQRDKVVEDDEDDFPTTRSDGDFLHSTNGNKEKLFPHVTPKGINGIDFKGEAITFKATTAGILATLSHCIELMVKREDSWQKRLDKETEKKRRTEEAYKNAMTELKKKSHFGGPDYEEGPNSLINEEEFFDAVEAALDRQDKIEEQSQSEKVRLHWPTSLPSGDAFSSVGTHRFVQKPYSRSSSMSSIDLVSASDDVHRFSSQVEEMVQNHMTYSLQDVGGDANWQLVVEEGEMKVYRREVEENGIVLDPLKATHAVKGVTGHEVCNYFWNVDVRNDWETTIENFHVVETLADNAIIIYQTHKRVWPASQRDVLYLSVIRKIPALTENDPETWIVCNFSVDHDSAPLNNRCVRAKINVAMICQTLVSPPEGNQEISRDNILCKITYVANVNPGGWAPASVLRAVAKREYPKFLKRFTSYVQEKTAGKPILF
inactive: [1] 0.102 | [2] 0.029 | [3] 0.066 | [4] 0.14 | [5] -0.028

CAMK2G isoform 6 (UniProt Q13555)
Chain of UniProt Q13555 (Q13555 whole entry, looked up): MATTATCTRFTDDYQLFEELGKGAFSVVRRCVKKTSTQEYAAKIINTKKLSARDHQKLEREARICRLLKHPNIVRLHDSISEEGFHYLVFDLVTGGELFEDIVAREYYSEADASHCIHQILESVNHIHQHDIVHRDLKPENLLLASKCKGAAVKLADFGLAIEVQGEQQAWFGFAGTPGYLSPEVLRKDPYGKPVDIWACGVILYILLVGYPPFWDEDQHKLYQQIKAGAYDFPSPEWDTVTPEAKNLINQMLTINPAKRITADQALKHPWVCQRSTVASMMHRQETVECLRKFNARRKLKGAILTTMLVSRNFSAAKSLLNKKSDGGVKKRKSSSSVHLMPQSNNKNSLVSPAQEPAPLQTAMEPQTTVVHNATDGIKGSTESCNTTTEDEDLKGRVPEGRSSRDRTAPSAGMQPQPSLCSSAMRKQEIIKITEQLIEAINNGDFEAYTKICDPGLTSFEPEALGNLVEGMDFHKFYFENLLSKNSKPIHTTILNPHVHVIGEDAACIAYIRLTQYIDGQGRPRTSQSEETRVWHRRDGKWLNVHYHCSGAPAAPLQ
inactive: [1] -0.017 | [2] 0.054 | [3] 0.044 | [4] 0.096 | [5] -0.021

Reference: the supplement of paper PMC10849652
